In the supplement of paper PMC6411743 one finds NP40-soluble protein abundance data, which are given here for five targets.

± gives the standard deviation of the averaged measurements. Of roughly 5,400 targets only a part is listed; those with the largest changes were picked by preference.

Compound in the assay: Nc1nc2c(ncn2[C@@H]2O[C@H](COP(=O)(O)OP(=O)(O)OP(=O)(O)O)[C@@H](O)[C@H]2O)c(=O)[nH]1 [guanosine triphosphate]
Kind of assay: NP40-soluble protein abundance relative to vehicle (solubility fold change) (ratio); higher = more soluble protein in presence of GTP. Here is the method:
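Solubility proteome profiling in Jurkat crude lysate. Lysate was treated with Mg-GTP (0.1-10 mM) for 10 min at room temperature and 3 min at 37 °C, then solubilised with 0.8% NP40 and benzonase, followed by ultracentrifugation. Proteins were quantified by TMT10 LC-MS/MS; the value is the NP40-soluble abundance relative to the NP40-processed vehicle, from 3 independent experiments.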

Chain of UniProt Q13347 (Q13347 whole entry): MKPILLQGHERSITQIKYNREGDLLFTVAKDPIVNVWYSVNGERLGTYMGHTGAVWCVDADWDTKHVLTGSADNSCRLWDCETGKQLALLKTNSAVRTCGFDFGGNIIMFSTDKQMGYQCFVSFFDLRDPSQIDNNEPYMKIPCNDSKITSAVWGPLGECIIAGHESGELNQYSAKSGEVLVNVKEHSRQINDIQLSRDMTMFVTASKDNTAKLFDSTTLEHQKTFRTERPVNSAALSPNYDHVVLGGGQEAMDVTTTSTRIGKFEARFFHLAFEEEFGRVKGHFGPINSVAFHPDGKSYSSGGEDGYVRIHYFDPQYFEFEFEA
Chain of UniProt Q8NE71 (Q8NE71 whole entry, one chain of several): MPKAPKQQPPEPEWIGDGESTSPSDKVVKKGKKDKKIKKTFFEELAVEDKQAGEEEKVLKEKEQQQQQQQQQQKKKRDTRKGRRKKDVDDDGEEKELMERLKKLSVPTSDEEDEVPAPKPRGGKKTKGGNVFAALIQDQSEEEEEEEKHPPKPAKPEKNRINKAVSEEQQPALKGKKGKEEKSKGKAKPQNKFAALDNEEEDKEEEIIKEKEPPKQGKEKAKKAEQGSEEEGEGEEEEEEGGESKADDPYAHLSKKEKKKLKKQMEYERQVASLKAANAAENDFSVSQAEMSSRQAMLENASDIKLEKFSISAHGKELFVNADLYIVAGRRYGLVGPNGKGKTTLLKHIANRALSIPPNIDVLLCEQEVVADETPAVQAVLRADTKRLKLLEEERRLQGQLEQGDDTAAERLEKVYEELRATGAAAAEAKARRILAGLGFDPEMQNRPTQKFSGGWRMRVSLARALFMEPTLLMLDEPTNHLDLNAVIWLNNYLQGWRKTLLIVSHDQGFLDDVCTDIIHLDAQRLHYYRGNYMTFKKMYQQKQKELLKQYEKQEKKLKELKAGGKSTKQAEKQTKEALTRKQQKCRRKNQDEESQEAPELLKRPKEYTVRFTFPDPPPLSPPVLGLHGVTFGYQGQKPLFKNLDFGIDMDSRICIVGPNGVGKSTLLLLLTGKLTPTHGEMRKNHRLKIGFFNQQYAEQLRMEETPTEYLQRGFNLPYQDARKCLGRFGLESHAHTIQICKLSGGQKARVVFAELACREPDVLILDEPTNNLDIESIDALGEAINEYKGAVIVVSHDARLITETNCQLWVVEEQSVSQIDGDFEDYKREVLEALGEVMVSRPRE
Chain of UniProt Q2TB10 (Q2TB10 whole entry, one chain of several): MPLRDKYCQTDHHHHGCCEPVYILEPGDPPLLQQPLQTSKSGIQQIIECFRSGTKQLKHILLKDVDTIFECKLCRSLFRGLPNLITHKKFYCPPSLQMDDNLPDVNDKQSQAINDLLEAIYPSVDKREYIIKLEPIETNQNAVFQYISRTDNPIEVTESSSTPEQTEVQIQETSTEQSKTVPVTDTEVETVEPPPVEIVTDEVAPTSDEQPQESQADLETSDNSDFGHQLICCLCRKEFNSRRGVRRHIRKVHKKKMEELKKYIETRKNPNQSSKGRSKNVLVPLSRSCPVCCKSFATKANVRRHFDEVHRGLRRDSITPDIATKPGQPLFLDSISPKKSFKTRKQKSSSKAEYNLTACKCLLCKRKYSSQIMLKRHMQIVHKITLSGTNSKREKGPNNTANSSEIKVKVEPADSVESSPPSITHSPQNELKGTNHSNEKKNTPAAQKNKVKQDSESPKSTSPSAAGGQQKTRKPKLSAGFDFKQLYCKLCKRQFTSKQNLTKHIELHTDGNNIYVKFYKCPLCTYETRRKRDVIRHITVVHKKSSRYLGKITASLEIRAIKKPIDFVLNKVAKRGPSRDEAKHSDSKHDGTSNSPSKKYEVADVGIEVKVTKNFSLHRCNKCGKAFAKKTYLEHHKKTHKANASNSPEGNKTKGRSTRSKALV
Chain of UniProt Q15172 (Q15172 whole entry): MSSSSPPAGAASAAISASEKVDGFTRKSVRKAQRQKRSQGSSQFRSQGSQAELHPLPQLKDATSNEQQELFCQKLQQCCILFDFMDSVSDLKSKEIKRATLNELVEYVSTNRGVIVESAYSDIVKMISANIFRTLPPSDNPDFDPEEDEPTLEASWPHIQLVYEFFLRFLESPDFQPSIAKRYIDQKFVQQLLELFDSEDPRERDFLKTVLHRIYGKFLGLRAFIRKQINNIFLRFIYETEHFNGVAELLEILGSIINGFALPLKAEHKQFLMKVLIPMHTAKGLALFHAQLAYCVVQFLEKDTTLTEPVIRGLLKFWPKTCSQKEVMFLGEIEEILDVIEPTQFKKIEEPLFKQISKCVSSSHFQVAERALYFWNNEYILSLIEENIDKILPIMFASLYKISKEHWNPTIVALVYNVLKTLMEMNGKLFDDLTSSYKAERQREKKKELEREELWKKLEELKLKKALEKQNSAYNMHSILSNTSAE

Consider EIF3I (UniProt Q13347), for which the NP40-soluble protein abundance runs as follows: (concentration: 0.1mM) 1.02 ± 0.04; (concentration: 0.5mM) 1.03 ± 0.091; (concentration: 1mM) 0.993 ± 0.089; (concentration: 2mM) 1.04 ± 0.15; (concentration: 4mM) 1.13 ± 0.19; (concentration: 6mM) 1.26 ± 0.26. In addition, the NP40-soluble protein abundance stood at 1.32 ± 0.23 (concentration: 8mM) and 1.4 ± 0.29 (concentration: 10mM).
As for UniProt Q2TB10|A0A087WXB4, the NP40-soluble protein abundance is, setting by setting: (concentration: 0.1mM) 1.04 ± 0.1; (concentration: 0.5mM) 1.15 ± 0.14; (concentration: 1mM) 1.15 ± 0.12; (concentration: 2mM) 1.36 ± 0.28; (concentration: 4mM) 1.68 ± 0.48; (concentration: 6mM) 1.9 ± 0.44. For the same target, the NP40-soluble protein abundance (concentration: 8mM) came to 2.04 ± 0.64 and the NP40-soluble protein abundance (concentration: 10mM) was found to be 2.54 ± 1.1.
UniProt Q13085|A0A087X126: the NP40-soluble protein abundance (concentration: 0.1mM) stood at 1.09 ± 0.08; the NP40-soluble protein abundance (concentration: 0.5mM) worked out at 1.09 ± 0.11; the NP40-soluble protein abundance (concentration: 1mM) is 1.03 ± 0.088; the NP40-soluble protein abundance (concentration: 2mM) came out at 1.07 ± 0.14; the NP40-soluble protein abundance (concentration: 4mM) was determined as 1.05 ± 0.11; the NP40-soluble protein abundance (concentration: 6mM) was 1.04 ± 0.097. In addition, the NP40-soluble protein abundance is, setting by setting: (concentration: 8mM) 0.975 ± 0.072; (concentration: 10mM) 0.956 ± 0.056.
In the case of PPP2R5A (UniProt Q15172), the NP40-soluble protein abundance worked out at 1.04 ± 0.063 (concentration: 0.1mM); 0.993 ± 0.046 (concentration: 0.5mM); 0.939 ± 0.011 (concentration: 1mM); 0.9 ± 0.033 (concentration: 2mM); 0.877 ± 0.048 (concentration: 4mM); 0.864 ± 0.04 (concentration: 6mM). Also, the NP40-soluble protein abundance stood at 0.862 ± 0.097 (concentration: 8mM) and 0.848 ± 0.055 (concentration: 10mM).
With Q5STZ8|Q8NE71 (UniProt Q8NE71), the NP40-soluble protein abundance runs as follows: (concentration: 0.1mM) 1.03 ± 0.023; (concentration: 0.5mM) 1.02 ± 0.019; (concentration: 1mM) 0.96 ± 0.053; (concentration: 2mM) 0.987 ± 0.043; (concentration: 4mM) 0.993 ± 0.06; (concentration: 6mM) 0.997 ± 0.046. The NP40-soluble protein abundance (concentration: 8mM) turned out to be 0.994 ± 0.066 and the NP40-soluble protein abundance (concentration: 10mM) came to 0.984 ± 0.092.
